In PubChem BioAssay AID527 (NMMLSC, 2006):
Among all 24,000 compounds or so, about 65 (0.3%) were called active.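 How the source made its calls: active means share of bacteria positive for the green fluorescent reporter and its mean brightness both inhibited by 50% or more; inactive means the rest, inconclusive results apart.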 The entries come from a sample that favours actives as a whole.

Assay: S. aureus quorum sensing inhibitors, primary screen, RNAIII-GFP reporter, flow cytometry (AID 527);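 further: 0% = AIP-stimulated control and 100% = unstimulated bacteria without AIP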
Details: S. aureus RN6390 RNAIII-GFP reporter, AIP-induced, flow cytometry 3 h, at 2 µM, stronger effect = higher value
[1] = measured here: inhibition of GFP MFI

| SMILES | inhibition | inhibition [1] [%] |
| --- | --- | --- |
| CCS(=O)(=O)N1CCCC(C(=O)NCCCN(C)Cc2ccccc2)C1 (centres undefined) | -4.7% (inactive) | -9.5 |
| COc1cccc(OCC(O)CN2CCN(CCO)CC2)c1 (centres undefined) | -2% (inactive) | -8.9 |
| COc1ccc(Cl)cc1S(=O)(=O)N1CCN(CC(=O)C(C)(C)C)CC1 | -2.8% (inactive) | -8.9 |
| O=C(NCCCN1CCN(C2CCCCC2)CC1)Nc1ccccc1C(F)(F)F | -9.7% (inactive) | -13.2 |
| COc1ccccc1N1CCN(C(=O)c2cc(-c3ccc(Cl)c(Cl)c3)on2)CC1 | 0.6% (inactive) | 12 |
| Cc1cccn2c(=O)c3cc(C(=O)NCc4ccccn4)n(C)c3nc12 | -3.5% (inactive) | -9.7 |
| Cc1ccccc1S(=O)(=O)Cc1ccc(C(=O)NCCN2CCCCC2C)o1 (centres undefined) | 1.5% (inactive) | -6.9 |
| COCCCNC(=O)c1ccc2c(c1)ncn2-c1ccccc1OC | -3.4% (inactive) | -5.1 |
| Cc1cccc(N2CCN(Cc3c(C)n(C)n(-c4ccccc4)c3=O)CC2)c1C | -0.1% (inactive) | -1.8 |
| CC1CCC(NS(=O)(=O)c2ccc3c(c2)n(C)c(=O)c(=O)n3C)CC1 (centres undefined) | -0.4% (inactive) | 12.3 |
| CCN(Cc1nc2ccccc2c(=O)[nH]1)Cc1cc(=O)oc2cc(C)c(C)cc12 | 4.2% (inactive) | 13.1 |
| CC1CCCN(C(C(=O)Nc2ccc(C(C)C)cc2)c2ccc3c(c2)OCO3)C1 (centres undefined) | -2.3% (inactive) | 0.9 |
| OCc1n[nH]c(CO)n1 | -8.3% (inactive) | -35.9 |
| CCCCN=C(N)/C(C(=O)OCC)=C(\O)c1ccc(OC)cc1 | 0.5% (inactive) | 11.9 |
| COc1cccc(N2CCN(C(=O)C3CCCN(S(=O)(=O)c4cnc[nH]4)C3)CC2)c1 (centres undefined) | -1.3% (inactive) | -0.6 |
| COc1cccc(N(C(=O)c2ccn[nH]2)C2(C(=O)Nc3c(C)cccc3C)CCCCC2)c1 | 5.5% (inactive) | -8 |
| COc1cccc(N2C(=O)C3CCCN3C2c2ccc(F)cc2)c1 (centres undefined) | -4.7% (inactive) | -8.4 |
| COC(=O)c1ccc(CN(c2ccccc2OC)S(=O)(=O)c2cccs2)o1 | -0.8% (inactive) | -15.8 |
| COc1ccc(-c2c(C)nn3c(N4CCC(C(=O)N5CCCCC5)CC4)cc(C)nc23)cc1OC | -3.5% (inactive) | -8.8 |

| SMILES | inhibition | inhibition [1] [%] |
| --- | --- | --- |
| O=C(NCCc1ccccn1)c1ccc(COc2ccccc2)o1 | -0.4% (inactive) | -1.9 |
| CCOC(=O)C1CCN(C(=O)C2CCN(S(=O)(=O)c3c(C)noc3C)CC2)CC1 | -1.5% (inactive) | -40 |
| CCCCN(CC)C(=O)CN(C)S(=O)(=O)c1cccc2nsnc12 | -1.2% (inactive) | -4.3 |
| COc1cccc(C(CC(=O)NCCN2CCOCC2)NS(=O)(=O)c2ccc(C)cc2)c1OC (centres undefined) | -5% (inactive) | -11.5 |
| CCn1cc(C(=O)N2CC=C(c3ccccc3)CC2)c(=O)c2ccc(C)nc21 | 17.2% (inactive) | 30.6 |
| Cc1ccccc1NC(=O)Cc1nnc(SCC(=O)N2CCN(c3ccccc3)CC2)n1C | -0.1% (inactive) | 7.2 |
| Cc1noc(COc2ccccc2OCC(O)CNC(C)(C)C)n1 (centres undefined) | -0.1% (inactive) | 0.9 |
| CC(=O)c1cccc(S(=O)(=O)N2CCC(n3nnc4cc(F)ccc43)CC2)c1 | -1.4% (inactive) | -26.3 |
| CCOc1ccc(CNC(=O)C2CCC(=O)N2C2CCCC2)cc1OC (centres undefined) | 3.8% (inactive) | 11.6 |
| COc1ccc(S(=O)(=O)NC(CC(=O)NCc2ccccc2OC)c2ccco2)cc1 (centres undefined) | -0.4% (inactive) | -11.3 |
| CCOC(=O)c1cn(CC(=O)Nc2ccc(C(C)C)cc2)nn1 | 2.3% (inactive) | 13.3 |
| COc1cc2[nH]c(=S)n(Cc3ccc(C)o3)c(=O)c2cc1OC | 2% (inactive) | 9.8 |
| O=C(CN1CCOCC1)N1CCCc2c1c(=O)oc1ccc(OCc3ccccc3)cc21 | 7.9% (inactive) | 27.4 |
| O=C(CC(NCCN1CCOCC1)C(=O)O)Nc1cccc(Cl)c1 (centres undefined) | -0.4% (inactive) | 7.8 |
| Cc1nnc(SCCCn2c(N3CCCCC3)nc3c2c(=O)[nH]c(=O)n3C)s1 | 2.3% (inactive) | 8.9 |
| COc1ccc(C(=O)NCc2cn3ccccc3n2)cc1 | -9.5% (inactive) | -17.4 |
| Cc1onc(-c2ccccc2)c1C(=O)N1CCOCC1 | 0% (inactive) | 3.7 |
| Cn1c(=O)[nH]c(=O)c2c1nc(NCCCn1ccnc1)n2Cc1cccc(Br)c1 | -0.5% (inactive) | -1.6 |
